For 32 compounds, z-score, cell count and outcome results are on record in PubChem BioAssay AID1645838 (ICCB-Longwood Screening Facility, Harvard Medical School, 2021).

Values joined by “and” are separate entries in the source; they are usually repeats but may differ in a detail not shown here. Equal values may be shown once. The whole screen tested about 2,000 compounds, of which about 100 (5%) were called active. No stated cut-off is given here; in the data, active means z-score above about 2; inactive means the rest. Many of the other results were omitted from the sample, so actives are more common in it than they were.

This experiment in a line: supercomplex reporter luminescence per Hoechst cell count – Hoechst nuclei count (AID 1645838).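 On all read-outs here: control cybrid cells.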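 On z-score: higher means more mitochondrial supercomplex formation.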 As to conditions: Cells, luminescence/Hoechst cell count ratio; for z-score: stronger effect = higher value; for cell count: measured here: cell number, Hoechst nuclei count; for outcome: library stock 10 mM.
Where [1] appears, read: library stock concentration (final well concentration not given) 80 uM.
[2] abbreviates: library stock concentration (final well concentration not given) 400 uM.
Setting [3] is: library stock concentration (final well concentration not given) 2 mM.
The mark [4] stands for this setting: library stock concentration (final well concentration not given) 10 mM.
[5] abbreviates: library stock concentration (final well concentration not given) 46 uM.
The mark [6] stands for this setting: library stock concentration (final well concentration not given) 278 uM.
Setting [7] is: library stock concentration (final well concentration not given) 1.67 mM.

With `COC(=O)CCCCCC[C@@H]1[C@@H](CCC(O)C#Cc2ccccc2F)[C@H](O)C[C@@H]1O` (some centres not stated), the z-score was -0.523 (inactive) and the cell count is 5390.

In the case of `CCCCC[C@H](O)/C=C/[C@@H]1[C@H]2C[C@H](CCCCC(=O)O)O[C@H]2C[C@H]1O`, the z-score was 0.18 (inactive) and the cell count is 5310.

Take `COc1cc(N2CCC(C(N)=O)CC2)ccc1Nc1nc(N)c(Cl)c(Nc2ccccc2S(=O)(=O)C(C)C)n1`: the z-score runs as follows: under setting [1], -0.397 (inactive); under setting [2], -0.357 (inactive); under setting [3], -0.497 (inactive); under setting [4], -0.438 (inactive). Besides, the cell count is, setting by setting: under setting [1], 5060; under setting [2], 4660; under setting [3], 4640; under setting [4], 4760.

Turning to `C#Cc1cccc(Nc2ncnc3cc4c(cc23)OCCOCCOCCO4)c1`, the z-score is -0.401 (inactive) under setting [1], -0.555 (inactive) under setting [2], -0.372 (inactive) under setting [3] and -0.218 (inactive) under setting [4]. For the same compound, the cell count is 5760 under setting [1], 5920 under setting [2], 5800 under setting [3] and 5980 under setting [4].

For `COc1cc2ncnc(Nc3cc(Br)c(O)c(Br)c3)c2cc1OC`, the z-score runs as follows: under setting [1], -0.757 (inactive); under setting [2], -0.502 (inactive); under setting [3], -0.971 (inactive); under setting [4], -0.687 (inactive). The cell count is, setting by setting: under setting [1], 4740; under setting [2], 4630; under setting [3], 5420; under setting [4], 5090.

For `C#Cc1cccc(Nc2ncnc3cc(OCCOC)c(OCCOC)cc23)c1`, the z-score runs as follows: under setting [1], 0.334 (inactive); under setting [2], 0.287 (inactive); under setting [3], -0.186 (inactive); under setting [4], 2.02 (active). In addition, the cell count is, setting by setting: under setting [1], 5220; under setting [2], 5400; under setting [3], 5470; under setting [4], 3820.

As to `C[C@H](N)C(=O)CCCCCC(=O)O`, the z-score is -0.273 (inactive) and the cell count stood at 5410.

For `NCCCNCCCCN(CCCN)[N+]([O-])=NO`, the z-score is 1.09 (inactive) and the cell count was found to be 5110.

Turning to `COc1ccc2cc(CC(=O)O)ccc2c1`, the z-score is -0.782 (inactive) and the cell count turned out to be 5780.

For the compound `CCCCC[C@H](O)/C=C/[C@H]1CC[C@H](O)[C@@H]1CCCCCCC(=O)O`, the z-score was -0.59 (inactive) and the cell count amounted to 5510.

For the compound `O=C(Nc1ccccc1)Nc1ccc(-c2ccc(C(=O)C3CCCC3C(=O)O)cc2)cc1` (configuration not stated), the z-score runs as follows: under setting [1], -0.37 (inactive); under setting [2], -0.219 (inactive); under setting [3], -0.285 (inactive); under setting [4], -0.46 (inactive). Further, the cell count is, setting by setting: under setting [1], 5980; under setting [2], 5880; under setting [3], 6590; under setting [4], 5760.

`CNC(=O)Nc1ccc(-c2nc(N3CC4CCC(C3)O4)c3cnn(C4CCC5(CC4)OCCO5)c3n2)cc1`: the outcome was “inactive; censored for cell count”. Moreover, under setting [1], the z-score is 1.01 (inactive) and the cell count was 2180. Further, under setting [2], the z-score was 1.56 (inactive) and the cell count was found to be 1780. Under setting [3], the z-score was 1.64 (inactive) and the cell count is 1600.

Consider `CN(C)C1CCN(C(=O)c2ccc(NC(=O)Nc3ccc(-c4nc(N5CCOCC5)nc(N5CCOCC5)n4)cc3)cc2)CC1`, for which the outcome was “inactive; censored for cell count”. Also, under setting [1], the z-score is -0.0957 (inactive) and the cell count is 5680. Moreover, under setting [2], the z-score is 0.581 (inactive) and the cell count is 4160. Under setting [3], the z-score was 2.23 (active) and the cell count was found to be 1900.

For `CC(C)CCC[C@@H](C)[C@H]1CC[C@H]2[C@@H]3CC(=O)[C@@]4(O)C[C@@H](O)CC[C@]4(C)[C@H]3CC[C@]12C`, the z-score was 0.076 (inactive) and the cell count stood at 4620.

Consider `CN(CC=CC#CC(C)(C)C)Cc1cccc2ccccc12`, for which the z-score runs as follows: under setting [5], -0.128 (inactive); under setting [6], -0.114 (inactive); under setting [7], -0.2 (inactive); under setting [4], -0.286 (inactive). The cell count under setting [5] was determined as 4930, the cell count under setting [6] was determined as 4830, the cell count under setting [7] came to 5350 and the cell count under setting [4] worked out at 5180.

`CCCCCCCCC#CCCCCCCCC(=O)c1nc2ncccc2o1`: the z-score was -0.992 (inactive) and the cell count came to 5900.

For the compound `CCOC(=O)C(N)Cc1ccc(-c2cc(OC(c3ccc(Cl)cc3-n3ccc(C)n3)C(F)(F)F)nc(N)n2)cc1` (configuration not stated), the z-score is -0.503 (inactive) under setting [5], -0.649 (inactive) under setting [6], -0.638 (inactive) under setting [7] and 1.7 (inactive) under setting [4]. The cell count reads like this: under setting [5], 6360; under setting [6], 6270; under setting [7], 6660; under setting [4], 2760.

Take `CCCCCCCCCCCCCCCCOC[C@H](COP(=O)([O-])OCC[N+](C)(C)C)OC(=O)NC`: the z-score is -1.68 (inactive) and the cell count came out at 5690.

`O=C(c1cc(Cc2n[nH]c(=O)c3ccccc23)ccc1F)N1CCN(C(=O)C2CC2)CC1`: the z-score is -0.363 (inactive) under setting [1], -0.127 (inactive) under setting [2], 0.0622 (inactive) under setting [3] and 2.51 (active) under setting [4]. In addition, the cell count is, setting by setting: under setting [1], 6190; under setting [2], 5590; under setting [3], 5940; under setting [4], 3720.

As for `Nc1ccccc1NC(=O)c1ccc(CNC(=O)OCc2cccnc2)cc1`, the z-score was 5.22 (active) and the cell count amounted to 4300. Further, under setting [5], the z-score was -0.106 (inactive) and the cell count worked out at 4680. Under setting [6], the z-score was -0.0587 (inactive) and the cell count came to 4820. Under setting [7], the z-score was 4.46 (active) and the cell count amounted to 3240. Further, under setting [4], the z-score was 13.5 (active) and the cell count came out at 1730.

Regarding `O=C(NCc1cccnc1)c1ccc(CNS(=O)(=O)c2ccc(F)cc2)cc1`, the z-score reads like this: under setting [1], -0.0415 (inactive); under setting [2], -0.565 (inactive); under setting [3], -0.611 (inactive); under setting [4], -0.531 (inactive). Also, the cell count came to 5120 under setting [1], 5290 under setting [2], 5220 under setting [3] and 4960 under setting [4].

In the case of `CC(C)(C)c1ccc(S(=O)(=O)NCc2ccc(C(=O)Nc3cccnc3)cc2)cc1`, the z-score is, setting by setting: under setting [1], -0.216 (inactive); under setting [2], 0.0762 (inactive); under setting [3], 0.362 (inactive); under setting [4], 0.0219 (inactive). Also, the cell count is, setting by setting: under setting [1], 6170; under setting [2], 5130; under setting [3], 2500; under setting [4], 1690.

Consider `CC1CN(CC(=O)Nc2ccc3c(c2)Cc2cccc(-c4cc(=O)cc(N5CCOCC5)o4)c2S3)CC(C)O1` (configuration not stated), for which the z-score under setting [1] was -0.376 (inactive), the z-score under setting [2] is -0.656 (inactive), the z-score under setting [3] was 0.69 (inactive) and the z-score under setting [4] is 4.45 (active). Moreover, the cell count was 6150 under setting [1], 6090 under setting [2], 4680 under setting [3] and 1840 under setting [4].

For `O=c1cc(-c2cccc3c2Sc2ccccc2S3)oc(N2CCOCC2)c1`, the z-score runs as follows: under setting [5], -0.163 (inactive); under setting [1], -0.486 (inactive); under setting [6], -0.0765 (inactive); under setting [2], -0.335 (inactive); under setting [7], -0.27 (inactive); under setting [3], -0.523 (inactive). Besides, the z-score under setting [4] is 0.302 (inactive) and 0.32 (inactive). Besides, the cell count under setting [5] turned out to be 6030; the cell count under setting [1] came to 4590; the cell count under setting [6] is 5590; the cell count under setting [2] was found to be 4700; the cell count under setting [7] worked out at 5740; the cell count under setting [3] stood at 4720. Also, under setting [4], the cell count was 3610 and 4370.

As for `CCCCCCCCCCCCCCCCCCCCCC(=O)NCCO`, the z-score is 0.434 (inactive) and the cell count was 5500.

For the compound `O=C(O)CCC/C=C\C[C@H]1[C@@H](/C=C/[C@@H](O)CCc2ccccc2)[C@H](O)C[C@@H]1O`, the z-score is -0.319 (inactive) and the cell count was 5160.

As for `CCCCCC(=O)Nc1c(C)cc(Br)cc1C`, the z-score under setting [1] is 0.207 (inactive), the z-score under setting [2] is 0.413 (inactive), the z-score under setting [3] is -0.729 (inactive) and the z-score under setting [4] is -0.28 (inactive). Besides, the cell count under setting [1] worked out at 4910, the cell count under setting [2] was found to be 4850, the cell count under setting [3] was 5330 and the cell count under setting [4] was 4660.

Consider `O=C(CCCCc1ccccc1)C(F)(F)C(F)(F)F`, for which the z-score was -0.184 (inactive) and the cell count was 5310.

Take `CC(=O)N[C@@H](CSC/C=C(\C)CC/C=C(\C)CC/C=C(\C)CCC=C(C)C)C(=O)O`: the z-score was 1.41 (inactive) and the cell count came out at 5420.

As for `CCC(CO)Nc1nc(NCc2ccccc2)c2ncn(C(C)C)c2n1` (configuration not stated), the z-score by setting is: under setting [1], -0.719 (inactive); under setting [2], -0.53 (inactive); under setting [3], -0.509 (inactive); under setting [4], 0.143 (inactive). In addition, the cell count under setting [1] is 5300, the cell count under setting [2] was 4780, the cell count under setting [3] turned out to be 4590 and the cell count under setting [4] is 3210.

`Cn1cnc2c(NCc3ccccc3)nc(NCCO)nc21`: the z-score is 0.158 (inactive) and the cell count turned out to be 4830.

For the compound `NC(=O)c1cnc(NCCc2ccc(O)c(Cl)c2)nc1NCc1ccccc1`, the outcome was “inactive; censored for cell count”. Moreover, under setting [5], the z-score is -1.13 (inactive) and the cell count worked out at 7430. In addition, under setting [6], the z-score was -0.967 (inactive) and the cell count came to 6770. Under setting [7], the z-score is 6.17 (active) and the cell count turned out to be 1590.
